B2AR arrestin: agonists driving beta-arrestin recruitment to human beta2-adrenergic receptor; actives 0.02% (n = 330,000); Potency, µM (highest dose often 46.1 µM), for the others: at the highest dose activation, actives largely listed as activators; P07550; beta-arrestin recruitment to beta2AR, cell-based reporter; active = well fitted activation curve with a large enough effect; inconclusive = small, poorly fitted or top-dose-only effect;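 note: potency is the fitted concentration of half-maximal effect; 0% = DMSO controls and full agonism = EC100 isoproterenol or metaproterenol; nearly all actives have a fitted effect of over 65% in size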
TSHR antagonist: antagonists of human thyroid stimulating hormone receptor; P16473; TSHR-expressing cells, TSH-stimulated cAMP HTRF, 2 h; hits give low values; activity change, negative = inhibition, % at 11.5 µM; actives 0.2% (n = 330,000); AID 504810;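 active = activity change below a set negative limit, meaning inhibition stronger than a set level, cut at about -70% in these data; inconclusive = activity change between two set negative limits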; note: % is set by controls: 0 for no effect and ±100 for the full control effect
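Inhibition of cAMP made by TSHR-expressing cells under TSH stimulation (4nM final, EC80; 2 h, 37 deg C) is quantified with a one-step lysis HTRF kit, anti-cAMP cryptate versus cAMP-d2.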
D3 antag: D3 dopamine receptor (human) antagonism. max response, negative = inhibition, %. D3R cells, DiscoveRx beta-arrestin luminescence, antagonist mode; hits give low values. actives 2.5% (n = 360,000). AID 652054; in the data active = max response below about -50%; inconclusive = no clear call, values can overlap the other calls; note: % is set by controls: 0 for no effect and ±100 for the full control effect
Target sequence (P35462 whole entry, looked up): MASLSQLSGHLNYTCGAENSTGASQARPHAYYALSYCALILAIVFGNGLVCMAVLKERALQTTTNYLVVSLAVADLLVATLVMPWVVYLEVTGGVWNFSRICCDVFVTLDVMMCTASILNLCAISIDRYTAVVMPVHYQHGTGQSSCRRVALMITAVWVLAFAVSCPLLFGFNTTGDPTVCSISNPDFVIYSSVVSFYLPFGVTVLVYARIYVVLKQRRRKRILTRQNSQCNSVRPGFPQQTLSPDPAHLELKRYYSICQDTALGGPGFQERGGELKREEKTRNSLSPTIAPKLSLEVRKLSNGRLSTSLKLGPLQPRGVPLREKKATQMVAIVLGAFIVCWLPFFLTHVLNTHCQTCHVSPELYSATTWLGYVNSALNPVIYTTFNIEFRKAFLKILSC
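Cells plated overnight at 1500 cells/well, then exposed to library compounds with dopamine controls for 90 minutes at 37 degrees C. DiscoveRx reagent added for 30–60 minutes at room temperature; luminescence read, quantitative HTS format.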
D3 ag: D3 dopamine receptor (human) agonism; P35462; D3R DiscoveRx beta-arrestin cells, luminescence, 90 min; max activation, %; actives 0.58% (n = 410,000); in the data active = max activation above about 30%; note: 0% is about no effect
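Agonist-mode cell screen: cells plated at 1500/well and incubated overnight at 37 °C, then exposed to library compounds for 90 min at 37 °C. Detection reagent was added for 30–60 min at room temperature, and luminescence was read.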
An asterisk follows results filed as active; ? = inconclusive; . = no result shown. Sampled rows, rich in hits. Any-hit rate of the full collection: about 2.9%.

SMILES	B2AR arrestin	TSHR antagonist	D3 antag	D3 ag
CCn1c(O)c(N=Nc2ccc(S(=O)(=O)N3CCOCC3)cc2)c(=O)n(CC)c1=S	0%	17	-71*	-5
CN(C(=O)c1ccco1)C1(c2ccccc2Cl)CCCCC1=O (stereo unspecified)	0%	-3	-53*	-12
Clc1ccc(N2CCN(Cc3ccccc3Cl)CC2)cc1	0%	-4	-22	-24
COC(=O)C1=C(c2ccc(-c3ccccc3)c(F)c2)C[C@@H]2CC[C@H]1N2C(=O)NCCNC(C)=O	0%	-11	25	0
C=CCN1CC[C@]23CCCC[C@H]2[C@H]1Cc1ccc(O)cc13	.	.	.	-19
Fc1ccc(CNCCc2ccccc2F)cc1	0%	4	?	-11
C=CCC1=C(C)C(OC(=O)C2C(C=C(C)C)C2(C)C)CC1=O (stereo unspecified)	.	.	.	-11
COc1ccccc1CN1CCN(C(=O)COc2ccccc2)CC1	0%	-2	-81*	1
CCC(=NCc1cc(OC)cc(OC)c1)c1c(O)n(C)c(=O)n(C)c1=O	0%	-25	57	39*
COc1ccccc1N1CCN(Cc2ccc(Br)cc2)CC1	0%	-3	-110*	-5
COC(=O)C1=C(c2ccc(-c3ccccc3)c(F)c2)C[C@@H]2CC[C@H]1N2C(=O)NCCCOC(C)C	0%	-83*	-14	-9
COc1ccc(CN(CCc2c[nH]c3ccccc23)Cc2ccc(OC)cc2)cc1	.	.	-50*	-8
CCOC(=O)[C@]12Cc3cc(C)ccc3[C@H]1N(C1CCCCC1)C(=O)c1cc(OC)ccc12	.	.	-64*	-10
CC(C)CCC(=O)O[C@H]1CC[C@H]2[C@@H]3CCC4=CC(=O)CC[C@]4(C)[C@H]3CC[C@]12C	.	.	.	9
C=CCN(C1=NCCN1)c1c(Cl)cccc1Cl	.	8	.	-13
Nc1c(C(=O)Nc2ccc(Cl)c(C(F)(F)F)c2)sc2nc3c(cc12)N1CCC3CC1	.	.	.	1
O=c1[nH]c(=O)n(C2CCCCCC2)c(O)c1C=NCC1CCCO1 (stereo unspecified)	0%	3	-51*	11
CCN(CC)C(=O)/C(Cl)=C(\C)OP(=O)(OC)OC	.	.	.	-13
O=C1CN=C(c2ccccc2)c2cc(Cl)ccc2N1CC1CC1	.	.	.	2
ClCCN(CCCl)c1ccc(C=Cc2ccncn2)cc1	.	.	-14	72*
C[C@]12CC[C@H]3[C@@H](CCC4=CC(=O)CC[C@@]43C)[C@@H]1CC[C@@H]2OC(=O)CCc1ccccc1	.	.	.	10
COC(=O)C1=C(c2ccc(Cl)c(C(F)(F)F)c2)C[C@@H]2CC[C@H]1N2C(=O)N1CCC(C)CC1	-1%	44	-50*	-46
OC(COCc1ccc(Cl)cc1)CN1CC=C(c2ccccc2)CC1 (stereo unspecified)	-2%	-7	?	34*
Cc1cccc(NC(=O)Cn2cc(C(=O)c3ccccc3)c3ccccc32)c1C	.	.	.	-15
COc1ccc(-c2nc(CN3C(=O)CN=C(c4ccccc4Cl)c4cc(Cl)ccc43)c(C)o2)cc1OC	.	.	.	9
SMILES	B2AR arrestin	TSHR antagonist	D3 antag	D3 ag
CCN1/C(=C\C=C\C2=[N+](CC)c3ccccc3C2(C)C)C(C)(C)c2ccccc21	-1%	?	-96*	-12
O=C(c1ccc2c(c1)OCO2)C1CCCN(Cc2c(F)cccc2Cl)C1 (stereo unspecified)	-1%	7	?	-12
CCC(=O)O[C@H]1[C@@H](N2CCCCC2)C[C@H]2[C@@H]3CC[C@H]4C[C@H](OC(C)=O)[C@@H](N5CCCCC5)C[C@]4(C)[C@H]3CC[C@@]21C	.	.	.	-15
COc1ccc(CC(=O)N2CCN(C)CC2)cc1	0%	11	?	6
CCCCc1ccc2[nH]cc(CCN)c2c1	-4%	-9	-1	65*
COc1ccc(OC)c(NC(=O)Cn2cc(C(=O)c3ccccc3F)c3ccccc32)c1	.	.	.	1
CCOc1ccc(CN(CCc2ccc3c(c2)OCO3)Cc2ccc(CC)cc2)cc1	.	.	.	-46
COC(=O)C1=C(c2ccc(S(C)(=O)=O)cc2)C[C@@H]2CC[C@H]1N2C(=O)N1CCCC1	.	.	-12	-13
CC[C@H]1CN2CCC1C[C@@H]2[C@@H](O)c1ccnc2ccc(OC)cc12 (stereo partly specified)	.	.	-63*	-78
Clc1ccccc1CN1CCN(c2ccccc2)CC1	0%	-8	-26	-17
ClC1=CCC2CN(CCN3CCCCC3)CC2C1 (stereo unspecified)	-1%	-11	-52*	2
O=C(c1cc(F)ccc1F)C1CCCN(CCCc2ccccc2)C1 (stereo unspecified)	-1%	6	-74*	-15
COC(=O)[C@H]1[C@@H](OC(=O)c2ccccc2)C[C@@H]2CC[C@H]1N2C	.	.	.	-11
Cc1ccccc1CN1Cc2cnnn2-c2ccccc2C1C#N (stereo unspecified)	.	.	-115*	-66
COC(=O)C1=C(c2ccc(OCc3ccccc3)cc2)C[C@@H]2CC[C@H]1N2C(=O)NC1CCN(Cc2ccccc2)CC1	0%	-18	-94*	-33
O=c1[nH]c(=O)n(C2CCCCCC2)c(O)c1C=NC1CCN(Cc2ccccc2)CC1	0%	-1	-58*	-15
COc1ccc(CC(=O)N2CCN(C)CC2)cc1OC	-1%	-1	-71*	-3
CN1CC[C@@]2(C)c3cc(O)ccc3N(C)C12 (stereo partly specified)	.	11	.	.
Clc1ccccc1CN1CCN(c2cccc3[nH]ccc23)CC1	0%	-12	-80*	-9
CCC(C)(S(=O)(=O)CC)S(=O)(=O)CC	.	.	.	-2
CC(C)C[C@H](CN)CC(=O)O	.	.	.	2
Cc1ccc(-n2c(=O)[nH]c3ccc(Br)cc3c2=O)cc1	.	.	.	-8
Cn1c(=O)n(C)c2cc(CNCCc3ccccc3F)ccc21	.	.	.	-18
Cc1ccsc1C(=O)C1CCCN(Cc2cnc(N3CCCC3)s2)C1 (stereo unspecified)	0%	26	-79*	-17
COc1cc(CN2CCCC(C(=O)c3sccc3C)C2)cc(OC)c1O (stereo unspecified)	0%	-8	-27	-2
SMILES	B2AR arrestin	TSHR antagonist	D3 antag	D3 ag
COc1ccc(CNCCc2c[nH]c3ccccc23)c(OC)c1C	-1%	-22	-71*	-23
CC[C@H]1CN2CCC1C[C@H]2[C@H](O)c1ccnc2ccc(OC)cc12 (stereo partly specified)	-1%	-3	-17	-16
Cc1cc([C@@H]2CCCN2C)on1	.	3	.	.
COc1c(C)cc(C(=O)C2CCCN(Cc3cccc(C)n3)C2)cc1C (stereo unspecified)	0%	-11	14	-2
CC(=O)[O][Hg][c]1ccccc1	.	.	.	-19
Cc1cc(-n2c(/C=C/c3cccs3)nc3ccccc3c2=O)ccc1Br	.	.	.	-1
CCO/N=C(\CC)C1=C(O)CC(c2c(C)cc(C)cc2C)CC1=O (stereo unspecified)	.	.	.	8
C/C=C1\CN2[C@H]3C[C@@]45c6ccccc6N(C)[C@H]4[C@@H]2CC1C3[C@H]5O (stereo partly specified)	.	.	-63*	-56
